Assay [1] in a line: BmaI1 acyl-homoserine lactone synthase inhibition – biochemical, fluorescence intensity, with counterscreen (AID 720554). The conditions noted are these: BmaI1 enzyme assay, measured here: counterscreen fluorescence % control, concentration not given here.
Assay [2] deals with acyl-homoserine lactone synthase BmaI1 (Burkholderia mallei ATCC 23344). The assay is described as above. The conditions noted are these: BmaI1 enzyme assay, stronger effect = higher value, concentration not given here.

This note sets out measurements from PubChem BioAssay AID720554 (ICCB-Longwood Screening Facility, Harvard Medical School, 2013).

Structures are written as SMILES. In all, about 12,000 compounds went through this assay and about 45 (0.4%) were called active. This is one part of a sample in which actives are shown more often than they occur. Cut-off read from the data, not from the text of the source: active = inhibition mostly above about 83% (no sharp cut-off); inactive = mostly below about 52%.

With `Cc1ccc(SCC(=O)NC(=O)C(C)C)cc1C`, the inhibition is 8% in assay [1] and 14.5% (inactive) in assay [2].
For `CCC(C)N=C1NC(=O)C(CC(=O)NCc2ccccc2)S1` (stereo not drawn), the inhibition in assay [1] was 8.5%; in assay [2], 10.5% (inactive).
The corresponding values for `COc1cccc(CC(=O)Nc2cccc(OC)c2)c1` are 2% and 8.5% (inactive).
With `CCN(CC)S(=O)(=O)c1ccc2c(c1)CCCN2`, the inhibition in assay [1] was -4%; in assay [2], 18% (inactive).
As for `Cc1nn(-c2ccccc2)c2c1CC(C#N)(c1ccccn1)C1CCCN21` (stereo not drawn), the inhibition was 3% in assay [1] and 10% (inactive) in assay [2].
For the compound `COc1ccc(N(C)S(=O)(=O)c2cccc(C(=O)Nc3ccc(N4CCN(C)CC4)cc3C)c2)cc1`, the values for the inhibition in assay [1] and in assay [2] were 11.5% and 9% (inactive), respectively.
Regarding `COC(=O)Cc1c(C(=O)OC)sc(N)c1C#N`, the values for the inhibition in assay [1] and in assay [2] were 0.5% and 5.5% (inactive), respectively.
Turning to `COc1cccc(NC(=O)/C=N/O)c1`, the inhibition in assay [1] is 19.5%; in assay [2] it was 37.5% (inactive).
The corresponding values for `N#CC1=C(N)N(c2ccccc2)C(=O)C1` are 0% and -10.5% (inactive).
The corresponding values for `CN(C)C(=O)CN1C(=O)c2ccccc2S1(=O)=O` are -3% and 2% (inactive).
The corresponding values for `Cc1sc2c(c1C)C1=NS(=O)(=O)CCN1C=N2` are 10% and 88.5% (active).
In the case of `COc1cccc(N=C2NNC(C)=C(C(=O)N(C)C)S2)c1`, the values for the inhibition in assay [1] and in assay [2] were 13.5% and 88.5% (active), respectively.
The corresponding values for `N[C@@H](C(=O)N[C@@H]1C(=O)N2C(C(=O)O)=C(Cl)CS[C@H]12)c1ccccc1` are 4.5% and 5% (inactive).
Take `Cn1c(Cc2nnc3n2-c2ccccc2SC3)nc2ccccc21`: the values for the inhibition in assay [1] and in assay [2] were -1% and 28.5% (inactive), respectively.
In the case of `CN(C)S(=O)(=O)c1cccc(-c2nnc3n2N=C(c2cccs2)CS3)c1`, the inhibition in assay [1] was -1%; in assay [2], 87.5% (active).
The corresponding values for `c1cc2n[nH]nc2cn1` are -4% and 12% (inactive).
The corresponding values for `CCN(C(=O)C(C)Sc1nc(C)cs1)c1ccccc1` (stereo not drawn) are 3.5% and 14.5% (inactive).
The corresponding values for `CCOC(=O)C1CCN(Cn2c(=S)oc3ccc(S(=O)(=O)CC)cc32)CC1` are -4% and 5% (inactive).
Take `CN=c1scc(-c2ccccc2)n1/N=C/c1ccsc1`: the inhibition in assay [1] is -7%; in assay [2] it was 6% (inactive).
Turning to `Nc1nc2cc(S(=O)(=O)N3CCOCC3)ccc2o1`, the inhibition in assay [1] was -5.5%; in assay [2], 2.5% (inactive).
The corresponding values for `FC(F)(F)c1nc(NNC(=S)NCC2CCCO2)c2ccccc2n1` (stereo not drawn) are 25% and 100% (active).
The corresponding values for `COc1cc(OC)c(OC)cc1CNC(=O)CCc1c(C)noc1C` are 0% and 11% (inactive).
Regarding `CN1/C(=C2\C=NN(C)P2(=S)N2CCCC2)C(C)(C)c2ccccc21` (stereo not drawn), the inhibition was 10% in assay [1] and 15% (inactive) in assay [2].
As to `COP1(=S)/C(=C2/N(C)c3ccccc3C2(C)C)C=NN1C` (stereo not drawn), the inhibition in assay [1] is 6%; in assay [2], 88% (active).
The corresponding values for `O=C1Cc2ccccc2C(=O)N1` are 7% and 99.5% (active).
The corresponding values for `CCCCN1C(=O)CC(C(=O)O)C1c1ccc(OC)cc1` (stereo not drawn) are 3% and -3.5% (inactive).
The corresponding values for `CC(=O)NCCc1ccc(-c2csc(N)n2)cc1` are 41% and 24% (inactive).
In the case of `Cc1cc(C)nc(SC2=C(Nc3ccc(O)cc3)C(=O)N(Cc3ccccc3)C2=O)n1`, the inhibition in assay [1] was 26.5%; in assay [2] it was 86.5% (active).
The corresponding values for `Cc1cc(=O)[nH]c(NNC(=S)Nc2ccc(S(=O)(=O)N3CCOCC3)cc2)n1` are 10% and 72% (inactive).
The corresponding values for `Cn1c(Cc2cccs2)nnc1SCC(=O)N1CCNC1=O` are 2.5% and 15% (inactive).
The corresponding values for `CN1/C(=C2\C=NN(C)P2(=O)Nc2ccccc2)C(C)(C)c2ccccc21` (stereo not drawn) are 5% and 14.5% (inactive).
Turning to `CC(Sc1nnc(-c2ccccc2)o1)C(=O)N(C)c1ccccc1` (stereo not drawn), the inhibition is 9% in assay [1] and 7% (inactive) in assay [2].
The corresponding values for `COc1ccccc1/C=N/OCC(=O)NCc1ccc2c(c1)OCO2` are 3.5% and 16.5% (inactive).
The corresponding values for `CCCCn1ccnc1C(=O)c1ccc(S(=O)(=O)N2CCCC2)cc1` are 1% and 8% (inactive).
The corresponding values for `Cc1ccc(NNC(=S)NCC2CCCO2)c(C)c1` (stereo not drawn) are 6.5% and 10% (inactive).
As to `O=C1c2ccccc2C(=O)N1/N=C/c1ccc(-c2ccccc2Br)o1`, the inhibition in assay [1] is 2.5%; in assay [2] it was 4.5% (inactive).
The corresponding values for `Cc1csc(=O)n1CN1CCN(C(=O)C2COc3ccccc3O2)CC1` (stereo not drawn) are 7.5% and 17.5% (inactive).
The corresponding values for `CCN(CC)C(=S)SCc1ncc(-c2ccccc2)o1` are 3.5% and 13% (inactive).
The corresponding values for `COc1ccc2c(CN3CC=C(c4ccccc4)CC3)cc(=O)oc2c1` are 8% and 4.5% (inactive).
Take `Cc1ccc(NC(=O)Nc2ccc(N(C)C)cc2)cc1`: the inhibition in assay [1] was 3.5%; in assay [2], 98.5% (active).
The corresponding values for `CCCn1c(SCCCC(=O)c2cccs2)n[nH]c1=O` are -0.5% and 5.5% (inactive).
Consider `Oc1c(C(c2ccccn2)N2CCN(c3ccc(F)cc3)CC2)cc(Cl)c2cccnc12` (stereo not drawn), for which the inhibition in assay [1] is -13.5%; in assay [2] it was 0.5% (inactive).
The corresponding values for `N#Cc1ccc(CSc2nncn2-c2ccccc2)cc1` are -2% and -5.5% (inactive).
The corresponding values for `COc1ccc(C(=O)Nc2nccs2)c(F)c1` are 6.5% and 9.5% (inactive).
The corresponding values for `O=C(OCC1CCCCC1)c1n[nH]c2ccccc12` are 12.5% and 30.5% (inactive).
For the compound `CCCn1c(C)cc(/C=C(\C#N)C(=O)Oc2c(C)ccc(C)c2C)c1C`, the inhibition in assay [1] is 2.5%; in assay [2], 17.5% (inactive).
The corresponding values for `Nn1c(NNC(=O)c2ccccc2)nnc(-c2cccs2)c1=O` are 11.5% and 92% (active).
The corresponding values for `CC(C)NC(=S)NNc1ccccc1C(F)(F)F` are -31% and 14% (inactive).
The corresponding values for `CCN(CC)S(=O)(=O)c1ccc2c(c1)nc(CCC(=O)N1CCN(c3ccccc3)CC1)n2CC` are 10.5% and 17% (inactive).
Turning to `COC(=O)c1ccc(-n2c(C)cc(C(=O)CN3C(=O)CN(C)C3=O)c2C)cc1`, the results for the inhibition in assay [1] and in assay [2] were -4.5% and 9% (inactive), respectively.
The corresponding values for `CN(C)Cc1ccccc1C#N` are 1% and -3.5% (inactive).
The corresponding values for `N/C(Cc1nc2ccccc2[nH]1)=N\O` are 2% and 24% (inactive).
With `COc1ccc(OCC(=O)N2CC(C)CC(C)C2)cc1` (stereo not drawn), the inhibition in assay [1] is -8%; in assay [2] it was 7% (inactive).
Regarding `COc1ccccc1NC1CC(=O)N(c2cccc(Cl)c2)C1=O` (stereo not drawn), the inhibition is 10.5% in assay [1] and 17.5% (inactive) in assay [2].
The corresponding values for `CS(=O)(=O)CCC1NC(=O)NC1=O` (stereo not drawn) are 2.5% and 10.5% (inactive).
The corresponding values for `COC(=O)C(C)Sc1ncnc2sc(C)c(C)c12` (stereo not drawn) are 7% and 13% (inactive).
The corresponding values for `N[C@@H](C(=O)N[C@@H]1C(=O)N2C(C(=O)O)=C(CSc3cn[nH]n3)CS[C@H]12)c1ccc(O)cc1` (tested in a mixture with another compound) are 6% and 93% (active).
For the compound `Cc1c(C(=O)O)sc2nc(CSc3nnc(-c4ccc(F)cc4)n3C)[nH]c(=O)c12`, the results for the inhibition in assay [1] and in assay [2] were 2.5% and 3% (inactive), respectively.
Regarding `CC(=O)Nc1cccc(C(=O)Nc2ccc(N3CCCCC3)cc2)c1`, the inhibition in assay [1] is 7%; in assay [2], 83.5% (active).
The corresponding values for `O=C(COC(=O)/C=C/c1ccco1)Nc1cccc(C(F)(F)F)c1` are -1% and 0.5% (inactive).
For `O=C1CCc2ccccc2N1`, the results for the inhibition in assay [1] and in assay [2] were -5% and -11% (inactive), respectively.
For the compound `CCn1c(C)nc2cc(C#N)ccc21`, the inhibition was 6% in assay [1] and 8% (inactive) in assay [2].
The corresponding values for `Cc1cc(C(=O)CSc2ccccn2)c(C)n1Cc1cccs1` are 12% and 16% (inactive).
The corresponding values for `Cc1ccc(Cl)cc1N1CCN(Cn2sc3ccccc3c2=O)CC1` are 8.5% and 77% (inactive).
The corresponding values for `Cc1csc(C(C#N)C(=O)CSc2ccc3c(c2)OCCO3)n1` (stereo not drawn) are 0% and 16% (inactive).
For the compound `O=S(=O)(c1ccc2oc(=S)n(CN3CCOCC3)c2c1)N1CCOCC1`, the inhibition is 4% in assay [1] and 99.5% (active) in assay [2].
The corresponding values for `c1ccc(CNC2=NCCCCC2)nc1` are -13% and -8.5% (inactive).
The corresponding values for `Cc1cc(C)n(-c2ccc(C(=O)OCC(=O)NCC3CCCO3)cc2)n1` (stereo not drawn) are 9% and 8% (inactive).
The corresponding values for `Cc1cc(O)c(CN2CC=C(c3ccccc3)CC2)cc1C(C)C` are -16% and -85.5% (active).
On to `COc1ccc(Br)cc1CN(C)CN1C(=O)C2CC=CCC2C1=O` (stereo not drawn), for which the inhibition is 10.5% in assay [1] and 3.5% (inactive) in assay [2].
Take `CCc1ccc(C2=Nn3c(nnc3-c3cccc(S(=O)(=O)N(CC)CC)c3)SC2)cc1`: the figures for the inhibition in assay [1] and in assay [2] were 3% and 21% (inactive), respectively.
Take `CC(Sc1ccccc1F)C(=O)Nc1ccc(S(N)(=O)=O)cc1` (stereo not drawn): the inhibition is 1% in assay [1] and 9.5% (inactive) in assay [2].
The corresponding values for `O=C(CSc1nc2ccccc2c(=O)n1C1CCCC1)Nc1ccc2c(c1)OCCO2` are 6% and 28% (inactive).
On to `CN1/C(=C\C=N\NC(=O)c2cccnc2)C(C)(C)c2ccccc21`, for which the inhibition in assay [1] is 7%; in assay [2] it was 43% (inactive).
Take `CCOc1ccccc1NC(=O)CSc1nc(O)cc(=O)n1C1CCCC1`: the inhibition in assay [1] is 5.5%; in assay [2], 7.5% (inactive).
Regarding `O=C(COc1ccccc1C(=O)NCc1ccccc1)Nc1cccc2nsnc12`, the inhibition is 0% in assay [1] and 12% (inactive) in assay [2].
The corresponding values for `N#Cc1c(N)sn(-c2ccccc2)c1=S` are 11.5% and 102% (active).
The corresponding values for `Cc1cc(C)nc(SCC(=O)OCCN2C(=O)c3ccccc3C2=O)n1` are 9.5% and 18% (inactive).
For `Cc1nc(N2CCCC2)sc1C(=O)c1oc2ccccc2c1C`, the inhibition in assay [1] is 17%; in assay [2] it was 20% (inactive).
The corresponding values for `Sc1ccc2c(c1)OCCCO2` are 3.5% and 38% (inactive).
The corresponding values for `CN(C)C(CNC(=O)c1ccc2ncsc2c1)c1cccs1` (stereo not drawn) are 13% and 18% (inactive).
The corresponding values for `COC(=O)COc1ccc2ccc(=O)oc2c1` are -9.5% and -8% (inactive).
As to `Cc1nnc(SC(C)C(N)=O)n1Cc1ccccc1` (stereo not drawn), the values for the inhibition in assay [1] and in assay [2] were -2% and 9.5% (inactive), respectively.
The corresponding values for `CC(OC(=O)c1ccc(NS(=O)(=O)c2cccs2)cc1)c1nc2scc(-c3cccs3)c2c(=O)[nH]1` (stereo not drawn) are 8.5% and 15.5% (inactive).
For `COc1ccc(N2CCN(C(=S)Cc3ccccc3)CC2)cc1`, the inhibition is 5% in assay [1] and 8.5% (inactive) in assay [2].
Turning to `Fc1ccccc1NC(=S)N/N=C/c1cn(-c2ccccc2)nc1-c1cc2ccccc2o1`, the inhibition was 2.5% in assay [1] and 6% (inactive) in assay [2].
The corresponding values for `Nn1cc(-c2ccccc2)[nH]c1=S` are 52% and 104% (inactive).
Take `CC1=C/C(=N\NC(=O)COc2ccc(C#N)cc2)CC(C)(C)C1`: the inhibition is 2% in assay [1] and 9% (inactive) in assay [2].
The corresponding values for `NNc1nc(-c2ccccc2)c2cc(Br)ccc2n1` are 16.5% and 91% (active).
Regarding `O=Nc1c(O)[nH]c2c(C(F)(F)F)cccc12`, the inhibition in assay [1] is 11%; in assay [2], 13% (inactive).
Regarding `O=C(O)c1ccc(NNC(=S)NCC2CCCO2)cc1` (stereo not drawn), the inhibition in assay [1] was -33%; in assay [2], -78.5% (inactive).
The corresponding values for `S=C(c1ccc(-c2ccccc2)o1)N1CCN(c2ccccc2)CC1` are 13.5% and 97.5% (active).
Turning to `CCn1c(Cn2cc(S(=O)(=O)N3CCCC3)ccc2=O)nc2cc(S(=O)(=O)N(C)C)ccc21`, the inhibition was 1% in assay [1] and 8.5% (inactive) in assay [2].
As for `CC(Sc1nnnn1-c1ccc(O)cc1)C(=O)c1ccccc1` (stereo not drawn), the inhibition in assay [1] was 2.5%; in assay [2], 8.5% (inactive).
